From PubChem BioAssay (NCATS)
Records with an inconclusive call do not appear. Calls of active or inactive are those of the source. Calls follow the shape of the dose curve; as a rule, active = well fitted curve in either direction with a large enough effect (not every such curve was filed as active); inconclusive = small, poorly fitted or top-dose-only effect, or another doubt; inactive = flat fitted curve, though single readings scatter.

What follows are compounds tested against Mitogen-activated protein kinase 10 (Mus musculus) (UniProt Q61831) (assay: JNK3 AlphaScreen Assay (AID 530;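 also: kinase came from lysate of stimulated human HepG2 cells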)). Conditions: JNK3 lysate, c-Jun phosphorylation; series mostly up to 57.1 µM.
From the text: NIH Chemical Genomics Center [NCGC]
NIH Molecular Libraries Screening Centers Network [MLSCN]
The c-jun N-terminal kinase (JNK) family are serine/threonine protein kinases that phosphorylate c-jun, a component of the transcription factor […] (AP-1). JNK kinases are members of the mitogen-activated protein kinase family including the extracellular regulated kinases and p38 kinases. Three JNK genes (JNK 1, 2, and 3) have been identified in humans so far. JNK1 and JNK2 have a broad distribution and JNK3 is primarily found in neuronal tissues and cardiac myocytes.
JNK3 has been under consideration as a target for the treatment of neurodegenerative disorders. […] JNK pathway is also involved in pathological process in a mouse model of Parkinson's disease (Xia et al., 2001).
Given these potential tissue distributions and links to neuroprotection, JNK3 inhibitors should provide useful investigational tools to study the role of this kinase in several diseases including, arthritis, stroke, myocardial infarction, ischemic injury and Parkinson's disease.
A homogeneous AlphaScreen is developed to measure the activity of JNK3. AlphaScreen is a two bead-based proximity-dependent chemical energy transfer luminescent assay platform. The phosphorylation of a biotinylated c-jun substrate by JNK3 can be detected with an antibody raised against phosphorylated c-jun. This process brings streptavidin donor beads and Protein-A acceptor beads to within a proximity range of <200 nm, and subsequently lead a chemical luminescent reaction upon exciting donor beads with 680 nm laser excitation light. Inhibition of JNK3 activity by small molecules and subsequent decrease in the antibody binding to biotinylated c-jun could attenuate or abolish this chemical luminescent reaction.
Yang DD, Kuan CY, Whitmarsh AJ, Rincon M, Zheng TS, Davis RJ, Rakic P and Flavell RA (1997) Absence of excitotoxicity-induced apoptosis in the hippocampus of mice lacking the Jnk3 gene. Nature 389:865-870. [PMID: 9349820]
Herdegen T, Claret FX, Kallunki T, Martin-Villalba A, Winter C, Hunter T, and Karin M (1998) Lasting N-terminal phosphorylation of c-Jun and activation of c-Jun N-terminal kinases after neuronal injury. J.Neurosci. 18:5124-5135. [PMID: 9651196]
Xia XG, Harding T, Weller M, Bieneman A, Uney JB and Schulz JB (2001) Gene transfer of the JNK interacting protein-1 protects dopaminergic neurons in the MPTP model of Parkinson's disease. Proc.Natl.Acad.Sci.U.S.A. 98:10433-10438.
NCGC Assay Protocol Summary:
GST-cJun (1-79) (Stratagene, La Jolla CA, #205145) was biotnylated by PerkinElmer (PerkinElmer-BioSignalInc. Montreal, Canada) and was detectable by the streptavidin Donor beads. Anti-(phospho)cJun (Ser73) antibody was from UpState (Charlottesvilles, VA, #06-659). JNK3-containing lysates were generated from HepG2 cells and pre-activated by interleukin1-beta and tumor necrosis factor alpha. All reagents were stored at -20 C before using. Phosphorylated biotinylated-GST-cJun was recognized by Anti-(phospho)cJun (Ser73) antibody and this process brings acceptor and donor beads together. Therefore JNK3 phosphorylation of cJun can be measured by Alpha reading by EnVision (PerkinElmer, Boston, MA).
The composition of kinase buffer was (in mM) 20 tris- HCl (pH 7.6) 10 MgCl2, 1 DTT, and 0.1 Na3VO4 and 0.01% Tween-20. Beads were diluted in detection buffer containing (in mM) 20 tris-HCl (pH 7.7), 20 NaCl and 80 EDTA and 0.3% BSA. The assay was performed at room temperature. All compounds were screened as titrations from 0.6 nM to 46 uM final concentration. The assay was performed in 1536-well format (white solid bottom and untreated) as follows:
Sequence,Parameter,Value,Description
1,Reagent,3 uL,Biotin-GST-cJun, Anti-(phospho)cJun and pre-activated JNK3-containing lysates
2,Compound,23 nL,Final concentration was 0.6nM to 46uM
3,Time,15 minutes,Room Temperature
4,Reagent,1 uL,ATP final concentration 10uM
6,Reagent,0.5 uL,2ng/well bead mixture
[…]

outcome, inactive:
COC(=O)c1ccc(C(NC(=O)OCc2ccccc2)/C(C)=C/[C@@H](C)C(=O)N2CCN(C)CC2)cc1 (stereo not given in full)
COc1ccc(CNC(=O)[C@H](C)[C@H]2C[C@]2(C)[C@H](NC(=O)OCc2ccccc2)c2ccccc2)cc1OC
CNC(=O)[C@@]1(C)C=C[C@@H](Cc2ccccc2)N1C(=O)OC
COC(=O)[C@@]1(C)C=C[C@@H](Cc2ccccc2)N1C(=O)c1ccccc1
COC(=O)[C@@]1(Cc2ccc(OC)cc2)[C@H]2c3cc(C(=O)N(C)C)n(CCc4ccc(O)c(OC)c4)c3C[C@H]2CN1C(=O)c1ccccc1
COC(=O)[C@@]1(Cc2ccc(OC)cc2)[C@H]2c3cc(C(=O)N(C)C)n(Cc4cc(C)n(C)n4)c3C[C@H]2CN1C(=O)c1ccccc1
CN1[C@H](Cc2ccccc2)C=C[C@]1(C)C(=O)NCC1CC1
COC(=O)CNC(=O)[C@@]1(Cc2ccccc2)C=C[C@@H](C)N1C(=O)c1ccccc1
COC(=O)[C@H](Cc1ccccc1)NC(=O)[C@]1(C)C[C@H]1[C@H](NC(=O)OCc1ccccc1)c1ccccc1
CNC(=O)[C@@]1(Cc2ccccc2)C=C[C@@H](C)N1C(C)=O
CCCCCCN(C(=O)CCCCCN1C(=O)NC(c2ccc(C(F)(F)F)cc2)C(C(=O)OCc2ccccc2)=C1C)C(C(=O)NCCCC)c1ccc(OCC(=O)OC)c(C(=O)OC)c1 (stereo not given)
COCCNC(=O)C1(C)C=CCN1C(C)=O (stereo not given)
C[C@@H]1C=C[C@](Cc2ccccc2)(C(=O)NCCN2CCOCC2)N1C(=O)c1ccccc1
COC(=O)CNC(=O)C1(C)C=CC2(CCCCC2)N1C(C)=O (stereo not given)
COC(=O)c1ccc(C(NC(=O)OCc2ccccc2)/C(C)=C/[C@@H](C)C(=O)NCCc2c[nH]c3ccc(OC)cc23)cc1 (stereo not given in full)
C[C@@H](C(=O)Nc1ccc2ccccc2c1)[C@@H]1C[C@@]1(C)[C@@H](NC(=O)c1ccccc1)c1ccccc1
C[C@@H](C(=O)NCC1CC1)[C@H]1C[C@]1(C)[C@H](NC(=O)OCc1ccccc1)c1ccccc1
CNC(=O)[C@@H]1C[C@H]1[C@@H](NC(=O)CNC(=O)OCc1ccccc1)c1ccccc1
CCc1c2c(nc3ccc(OC)cc13)OC(C)C2 (stereo not given)
CC(Cc1ccccc1)C(=O)Nc1ccccc1 (stereo not given)
COC(=O)CNC(=O)[C@@]1(C)C=C[C@@H](Cc2ccccc2)N1C(=O)OC
COCCNC(=O)C1(CC(C)C)C=CCN1C(C)=O (stereo not given)
COC(=O)[C@@]1(Cc2ccc(F)cc2)[C@H]2c3cc(C(=O)N4CCCC4)n(Cc4cc(C)n(C)n4)c3C[C@H]2CN1C(=O)c1ccccc1
COC(=O)c1ccc(C(NC(=O)OCc2ccccc2)/C(C)=C/[C@@H](C)C(=O)Nc2ccc(OC)cc2)cc1 (stereo not given in full)
CCCCNC(=O)C(c1ccc(OCC(=O)OC)c(C(=O)OC)c1)N(CCC1=CCCCC1)C(=O)CCCCCN1C(=O)NC(c2ccc(-c3ccccc3)cc2)C(C(=O)OCc2ccccc2)=C1C (stereo not given)
COC(=O)[C@@]1(Cc2ccc(OC)cc2)[C@H]2c3cc(C(=O)N4CCCC4)n(Cc4ccc(S(C)(=O)=O)cc4)c3C[C@H]2CN1C(=O)c1ccccc1
C[C@@H](C(=O)NCc1ccccc1)[C@@H]1C[C@@]1(C)[C@@H](NC(=O)OCc1ccccc1)c1ccccc1
COC(=O)c1ccc(C(NC(=O)OCc2ccccc2)/C(=C/[C@@H](C)C(=O)N[C@@H](CO)Cc2ccccc2)c2cccnc2)cc1 (stereo not given in full)
CCCCCCN(C(=O)CCCCCN1C(=O)NC(c2ccc(-c3ccccc3)cc2)C(C(=O)OCc2ccccc2)=C1C)C(C(=O)NCCCC)c1ccccc1 (stereo not given)
C[Si](C)(C)C#Cc1ccccc1NC(=S)Nc1ccccc1
COCCNC(=O)[C@H](C)/C=C(\c1cccnc1)C(NC(=O)OCc1ccccc1)c1ccc(C(=O)OC)cc1 (stereo not given in full)
COC(=O)[C@@]1(Cc2ccc(OC)cc2)[C@H]2c3cc(C(=O)N4CCCC4)n(CCc4ccc(O)c(O)c4)c3C[C@H]2CN1C(=O)c1ccccc1
COC(=O)c1ccc(C(NC(=O)OCc2ccccc2)/C(=C/[C@@H](C)C(=O)NCCF)c2cccnc2)cc1 (stereo not given in full)
COC(=O)[C@@H]1C[C@H]1[C@@H](N)c1ccccc1
COC(=O)[C@@]1(Cc2ccc(OC)cc2)[C@H]2c3cc(C(=O)N4CCCC4)n(CCc4ccc(O)c(OC)c4)c3C[C@H]2CN1C(=O)c1ccccc1
COC(=O)c1ccc(C(NC(=O)OCc2ccccc2)/C(=C/[C@@H](C)C(=O)NCc2nc3ccccc3n2C)c2cccnc2)cc1 (stereo not given in full)
COC(=O)c1ccc(C(NC(=O)OCc2ccccc2)/C(C)=C/[C@@H](C)C(=O)NCc2nc3ccccc3s2)cc1 (stereo not given in full)
CC(C)CC1(C(=O)NCC2CC2)C=CCN1C(=O)c1ccccc1 (stereo not given)
COc1ccc(NC(=O)CCCCC#Cc2ccccc2)cc1
COC(=O)c1ccc(C(NC(=O)OCc2ccccc2)/C(=C/[C@@H](C)C(=O)NCc2ccccc2)c2cccnc2)cc1 (stereo not given in full)
